In PubChem BioAssay (Tox21):
“And” between values parts separate entries of the source, which are not always exact repeats. Identical values can stand only once. Inconclusive results are not listed. A call without a number means that no potency is given here. More than one record can exist for a structure, and the calls need not agree. The source made the active and inactive calls. Unless noted, the call rests on the fitted dose curve.

Assays:
[1] = Nuclear factor erythroid 2-related factor 2/antioxidant responsive element (Nrf2/ARE) small molecule agonists: qHTS cell viability counter screen in human keratinocytes (AID 1919968; active means well fitted curve in the direction sought with a large enough effect in the repeat runs; an effect the other way counts as inactive or inconclusive; further: nearly all actives have a fitted effect of over 55% in size; further: potency means the concentration at half of the fitted maximal effect)
Procedure, shortened: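 Cytotoxicity was multiplexed with the Nrf2/ARE luciferase assay in the same wells. Stably transfected HaCaT keratinocytes were treated with test compounds for 23 h at 37 C. Cell viability was then measured by CellTiter-Fluor fluorescence.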

[2] = Nuclear factor erythroid 2-related factor 2/antioxidant responsive element (Nrf2/ARE) small molecule agonists: luciferase reporter gene qHTS assay in human keratinocytes (AID 1919969); further: nearly all actives have a fitted effect of over 35% in size; further: potency means the concentration at half of the fitted maximal effect
[3] = biological target: Gonadotropin-releasing hormone receptor (Homo sapiens) (UniProt P30968); test: Human gonadotropin-releasing hormone receptor (GnRHR) small molecule agonists, calcium flux assay in GnRHR-HEK293 cells (AID 1920063); further: nearly all actives have a fitted effect of over 35% in size
Procedure, shortened: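 Agonist activity was measured as intracellular calcium flux in HEK293 cells engineered to stably express human GnRHR. After dye loading for 1 hour at 37 C, compounds in DMSO were added and fluorescence was followed for 3 minutes.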

[4] = biological target: KiSS-1 receptor (Homo sapiens) (UniProt Q969F8); test: Human kisspeptin (KISS1R) small molecule agonists, calcium flux assay in KISS1R-HEK293 cells (AID 1920064; active means well fitted curve in the direction sought with a large enough effect in the repeat runs; an effect the other way counts as inactive or inconclusive)
Procedure, shortened: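 Agonist activity is monitored as intracellular calcium rise in engineered HEK293 cells carrying human KISS1R. Cells are dye-loaded for 1 h at 37 C before compound addition, and fluorescence is recorded for 3 min.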

[5] = G protein-coupled receptor (GPCR) small molecule agonists, calcium flux assay: HEK293 wild type cell line counter screen (AID 1920065)
Procedure, shortened: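 Seed cells, incubate 18 h (37 C, 5% CO2); add calcium dye, 1 h at 37 C; pin-transfer compounds, ATP control or DMSO; read fluorescence 480/540 nm each second for 3 min.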

[6] = p53 small molecule agonists, cell-based qHTS assay with human liver microsomes (AID 1963577)
Procedure, shortened: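 Fluorescence of the beta-lactamase reporter in p53RE-bla cells, detected with LiveBLAzer substrate (2 h, room temperature, dark), served as the read-out after 16 h compound exposure at 37 C with human liver microsomes and NADPH, each 0.5 mg/mL final.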

[7] = p53 small molecule agonists, cell-based qHTS assay with rat liver microsomes (AID 1963578)
Procedure, shortened: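 Cells carrying a p53 response element–beta-lactamase reporter were plated and rested 5 h, then dosed with compound in DMSO plus rat liver microsomes and NADPH, each at 0.5 mg/mL final. After 16 h at 37 C, LiveBLAzer substrate was added for 2 h.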

[8] = p53 small molecule agonists, cell-based qHTS assay with rat liver microsomes: qHTS cell viability counter screen (AID 1963580); further: nearly all actives have a fitted effect of over 45% in size; further: potency means the concentration at half of the fitted maximal effect
Procedure, shortened: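 Rat liver microsome (0.5 mg/mL final) and NADPH (0.5 mg/mL final) co-incubation with compounds for 16 h at 37 C on HCT-116 p53RE-bla cells; cytotoxicity taken from intracellular ATP luminescence.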

[9] = p53 small molecule agonists, cell-based qHTS assay: qHTS cell viability counter screen (AID 1963581); further: nearly all actives have a fitted effect of over 45% in size; further: potency means the concentration at half of the fitted maximal effect
Procedure, shortened: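 Viability was counter-screened in parallel with the p53 agonist reporter by measuring intracellular ATP luminescence in the same HCT-116 p53RE-bla wells after 16 h compound treatment at 37 C.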

[10] = p53 small molecule agonists, cell-based qHTS assay (AID 1963582; active means well fitted activation curve with a large enough effect in the signal ratio in the repeat runs, not every such curve was filed as active; the % refers to the signal ratio)
Procedure, shortened: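 Cells carrying a p53-responsive bla reporter are treated with test compounds for 16 h at 37 C; beta-lactamase activity is then detected with LiveBLAzer B/G FRET substrate after 2 h at room temperature.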

[11] = biological target: 5-hydroxytryptamine receptor 2A (Homo sapiens) (UniProt P28223); test: 5-hydroxytryptamine receptor 2A (HTR2A) small molecule antagonists, cell-based qHTS assay (AID 1963586); further: nearly all actives have a fitted effect of over 45% in size
Procedure, shortened: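 CHO cells stably expressing human HTR2A were plated for 18 h at 37 C, then loaded with calcium dye for 1 h. Compounds were preincubated 5 min at room temperature before DOI (4 nM solution) was added. Kinetic fluorescence was read for 3 min.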

[12] = biological target: 5-hydroxytryptamine receptor 2A (Homo sapiens) (UniProt P28223); test: 5-hydroxytryptamine receptor 2A (HTR2A) small molecule agonists, cell-based qHTS assay (AID 1963587); further: nearly all actives have a fitted effect of over 30% in size
Procedure, shortened: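 Kinetic calcium-flux fluorescence (2 min, 1 sec intervals) after compound addition in agonist mode. HTR2A-CHO cells were cultured 18 h, then dye-loaded 1 h at 37 C.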

[13] = biological target: Muscarinic acetylcholine receptor M1 (Homo sapiens) (UniProt P11229); test: Cholinergic receptor muscarinic 1 (CHRM1) small molecule antagonists, cell-based qHTS assay (AID 1963588); further: nearly all actives have a fitted effect of over 40% in size; further: potency means the concentration at half of the fitted maximal effect
Procedure, shortened: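 Compounds were tested at 15 concentrations in three independent runs. Dye-loaded CHRM1-CHO cells were exposed 5 min at room temperature before stimulation by acetylcholine added at 50nM. Intracellular calcium was read kinetically on FDSS for 3 min.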

[14] = biological target: Muscarinic acetylcholine receptor M1 (Homo sapiens) (UniProt P11229); test: Cholinergic receptor muscarinic 1 (CHRM1) small molecule agonists, cell-based qHTS assay (AID 1963589); further: nearly all actives have a fitted effect of over 35% in size
Procedure, shortened: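 Cells were plated and incubated 18 h at 37 C/5% CO2, loaded with calcium dye for 1 h at 37 C, then treated with compounds in DMSO. Fluorescence was recorded kinetically at 1 sec intervals.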

[15] = cAMP Responsive Elements (CRE) small molecule agonists, cell-based qHTS assay (AID 1963590)
Procedure, shortened: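 Cells carrying a CRE-driven beta-lactamase reporter (HEK 293T) are seeded, incubated overnight (18 h), and treated with test compounds for 3 h at 37 C; reporter activity is then detected with a FRET substrate after 2 h at room temperature.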

[16] = cAMP Responsive Elements (CRE) small molecule antagonists, cell-based qHTS assay (AID 1963591; active means well fitted inhibition curve with a large enough effect in the signal ratio in the repeat runs, not every such curve was filed as active; the % refers to the signal ratio)
Procedure, shortened: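 Cells (CRE-bla HEK 293T, DMEM with 10% dialyzed FBS and 25 mM HEPES) are seeded and incubated 18 h. Compounds are added with NKH477 agonist at 0.25 uM final for 3 h, then FRET substrate for 2 h.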

[17] = biological target: Beta-2 adrenergic receptor (Homo sapiens) (UniProt P07550); test: Adrenergic beta2 receptor (ADRB2) small molecule antagonists, cell-based qHTS assay (AID 1963592); further: series mostly up to about 92 µM; nearly all actives have a fitted effect of over 50% in size
Procedure, shortened: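 Assay format: CHO-ADRB2 cells, 18-20hr seeding at 37C/5% CO2, then compound plus 1nM isoproterenol agonist mix for 0.5hr RT. Homogeneous time-resolved fluorescence cAMP detection after 1hr, expressed as 665/615 nm ratio.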

[18] = biological target: D(2) dopamine receptor (Homo sapiens) (UniProt P14416); test: Dopamine D2 receptor (DRD2) small molecule agonists, cell-based qHTS assay (AID 1963594); further: nearly all actives have a fitted effect of over 35% in size
Procedure, shortened: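 cAMP accumulation in DRD2-HEK293 cells measured by HTRF after 1 h detection; compounds added 10 min before NKH477 (200nM […]) forskolin-analogue stimulation, 30 min at room temperature, with Ro20-1724 present at 0.1 mM final.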

[19] = biological target: D(2) dopamine receptor (Homo sapiens) (UniProt P14416); test: Dopamine D2 receptor (DRD2) small molecule antagonists, cell-based qHTS assay (AID 1963595; active means well fitted inhibition curve with a large enough effect in the signal ratio in the repeat runs, with a control signal flat; the % refers to the signal ratio; further: potency means the concentration at half of the fitted maximal effect)
Procedure, shortened: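 Antagonist mode in DRD2-HEK293 cells: after compound addition with 0.1 mM Ro20-1724, cells received quinpirole (12 nM) and NKH477 (200 nM) for 30 min at room temperature; HTRF cAMP read after 1 h detection.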

Sequence of Gonadotropin-releasing hormone receptor (Homo sapiens) (P30968 whole entry, looked up): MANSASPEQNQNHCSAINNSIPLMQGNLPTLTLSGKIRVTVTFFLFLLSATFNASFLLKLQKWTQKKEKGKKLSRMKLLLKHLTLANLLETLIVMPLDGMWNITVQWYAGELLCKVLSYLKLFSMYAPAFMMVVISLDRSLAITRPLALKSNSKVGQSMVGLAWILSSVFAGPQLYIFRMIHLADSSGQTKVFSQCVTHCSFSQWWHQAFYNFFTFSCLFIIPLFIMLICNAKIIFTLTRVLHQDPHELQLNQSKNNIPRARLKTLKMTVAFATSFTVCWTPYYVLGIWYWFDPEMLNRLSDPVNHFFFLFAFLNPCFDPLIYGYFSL
Sequence of D(2) dopamine receptor (Homo sapiens) (P14416 whole entry, looked up): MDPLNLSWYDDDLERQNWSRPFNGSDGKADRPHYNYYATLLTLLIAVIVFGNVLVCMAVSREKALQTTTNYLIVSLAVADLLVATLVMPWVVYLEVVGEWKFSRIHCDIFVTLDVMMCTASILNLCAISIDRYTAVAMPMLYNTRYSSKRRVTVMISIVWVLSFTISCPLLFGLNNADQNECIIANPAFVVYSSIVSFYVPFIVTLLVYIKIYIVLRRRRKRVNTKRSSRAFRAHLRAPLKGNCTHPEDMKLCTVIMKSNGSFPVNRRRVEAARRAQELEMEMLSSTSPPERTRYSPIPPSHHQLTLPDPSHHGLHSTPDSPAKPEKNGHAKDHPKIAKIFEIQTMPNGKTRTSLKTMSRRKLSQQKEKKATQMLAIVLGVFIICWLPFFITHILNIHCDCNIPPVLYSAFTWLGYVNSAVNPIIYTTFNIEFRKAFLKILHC
Sequence of 5-hydroxytryptamine receptor 2A (Homo sapiens) (P28223 whole entry, looked up): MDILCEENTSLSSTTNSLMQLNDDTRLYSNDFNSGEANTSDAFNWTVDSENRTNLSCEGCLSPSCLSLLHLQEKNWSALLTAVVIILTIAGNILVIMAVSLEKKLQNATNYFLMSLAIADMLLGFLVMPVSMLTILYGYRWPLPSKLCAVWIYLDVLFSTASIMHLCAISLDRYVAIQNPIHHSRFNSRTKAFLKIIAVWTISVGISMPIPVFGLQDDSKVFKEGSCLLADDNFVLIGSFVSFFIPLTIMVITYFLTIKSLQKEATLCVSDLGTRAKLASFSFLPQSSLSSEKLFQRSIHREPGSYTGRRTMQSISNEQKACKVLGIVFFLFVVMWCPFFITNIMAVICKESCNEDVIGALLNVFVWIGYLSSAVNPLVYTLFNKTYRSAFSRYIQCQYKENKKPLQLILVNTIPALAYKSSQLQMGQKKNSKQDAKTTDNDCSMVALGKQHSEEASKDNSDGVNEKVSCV
Sequence of KiSS-1 receptor (Homo sapiens) (Q969F8 whole entry, looked up): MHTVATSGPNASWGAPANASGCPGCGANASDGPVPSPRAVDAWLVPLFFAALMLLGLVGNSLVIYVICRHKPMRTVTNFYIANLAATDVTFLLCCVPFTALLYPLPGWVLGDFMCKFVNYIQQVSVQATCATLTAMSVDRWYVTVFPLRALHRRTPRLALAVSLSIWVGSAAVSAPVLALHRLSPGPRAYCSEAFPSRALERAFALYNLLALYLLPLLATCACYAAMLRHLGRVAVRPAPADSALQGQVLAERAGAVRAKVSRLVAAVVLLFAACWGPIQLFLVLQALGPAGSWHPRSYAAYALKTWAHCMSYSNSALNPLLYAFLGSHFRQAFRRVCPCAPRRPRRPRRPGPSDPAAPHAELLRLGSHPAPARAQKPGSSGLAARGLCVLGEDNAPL
Sequence of Muscarinic acetylcholine receptor M1 (Homo sapiens) (P11229 whole entry, looked up): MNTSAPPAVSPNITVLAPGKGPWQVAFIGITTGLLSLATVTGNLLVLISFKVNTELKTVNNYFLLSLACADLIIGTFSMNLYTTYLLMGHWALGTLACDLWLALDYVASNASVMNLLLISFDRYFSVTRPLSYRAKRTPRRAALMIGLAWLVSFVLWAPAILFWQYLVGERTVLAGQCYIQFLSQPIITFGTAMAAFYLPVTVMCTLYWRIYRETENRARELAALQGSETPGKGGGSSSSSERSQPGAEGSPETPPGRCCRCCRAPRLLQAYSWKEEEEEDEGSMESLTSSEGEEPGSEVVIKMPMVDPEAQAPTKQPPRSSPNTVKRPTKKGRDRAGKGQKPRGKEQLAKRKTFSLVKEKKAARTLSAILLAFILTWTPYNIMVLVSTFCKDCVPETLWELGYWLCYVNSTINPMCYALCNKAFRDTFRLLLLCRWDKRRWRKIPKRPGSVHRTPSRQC
Sequence of Beta-2 adrenergic receptor (Homo sapiens) (P07550 whole entry, looked up): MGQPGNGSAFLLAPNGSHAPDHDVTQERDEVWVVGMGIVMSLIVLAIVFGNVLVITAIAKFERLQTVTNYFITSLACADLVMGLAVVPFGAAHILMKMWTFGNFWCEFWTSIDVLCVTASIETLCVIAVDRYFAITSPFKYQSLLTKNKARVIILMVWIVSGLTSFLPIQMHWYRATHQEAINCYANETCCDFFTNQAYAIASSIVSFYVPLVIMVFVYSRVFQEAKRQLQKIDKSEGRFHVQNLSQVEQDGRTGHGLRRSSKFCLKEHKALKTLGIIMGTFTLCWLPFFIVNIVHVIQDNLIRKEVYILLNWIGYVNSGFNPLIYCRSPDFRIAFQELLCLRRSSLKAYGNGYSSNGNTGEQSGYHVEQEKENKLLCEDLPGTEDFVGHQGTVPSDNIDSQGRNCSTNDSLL

In the case of `Brc1c(Br)c(Br)c(Br)c(Br)c1Br`, the activity change, negative = cytotoxicity [1] was 1.17% [at 8.39 µM] (inactive), the activity, positive = activation [2] was 1.37% [at 8.39 µM] (inactive) and the activity change [3] was 0.959% [at 5.22 µM, stronger effect = higher value] (inactive). For the same compound, the activation [4] was -5.73% [at 6.97 µM] (inactive), the activation [5] was 0.0498% [at 5.23 µM] (inactive) and the activation [6] was 1.36% [at 5.99 µM] (inactive). The activation [7] was -3.05% [at 5.99 µM] (inactive), the activity change, negative = cytotoxicity [8] was 2.93% [at 5.99 µM] (inactive) and the activity change, negative = cytotoxicity [9] was -11.2% [at 5.99 µM] (inactive). For the same compound, the activation [10] was 2.53% [at 5.99 µM] (inactive), the activity, negative = inhibition [11] was -11.3% [at 5.62 µM] (inactive) and the activation [12] was -1.65% [at 7.02 µM] (inactive). For the same compound, the activity, negative = inhibition [13] was 23.8% [at 5.58 µM] (inactive), the activation [14] was -0.148% [at 6.97 µM] (inactive) and the activation [15] was -0.136% [at 8.39 µM] (inactive). For the same compound, the activity change, negative = inhibition [16] was -5.46% [at 8.39 µM] (inactive), the activity change, negative = inhibition [17] was -9.58% [at 8.39 µM] (inactive) and the activation [18] was -0.47% [at 8.39 µM] (inactive).

With `Cl/C=C\CCl` the Potency [1] was “inactive”, the Potency [2] was “inactive” and the Potency [3] was “inactive”. For the same compound, the Potency [4] was “inactive”, the Potency [5] was “inactive” and the Potency [6] was “inactive”. The Potency [7] was “inactive”, the Potency [9] was “inactive” and the Potency [10] was “inactive”. The Potency [11] was “inactive”, the Potency [12] was “inactive” and the Potency [13] was “inactive”. The Potency [14] was “inactive”, the Potency [15] was “inactive” and the Potency [16] was “inactive”. For the same compound, the Potency [17] was “inactive”, the Potency [18] was “inactive” and the Potency [19] was “inactive”.

In the case of `Nc1ccccc1C(=O)OCC(O)CO` (stereo not drawn), the Potency [1] was “inactive”, the Potency [2] was “inactive” and the Potency [3] was “inactive”. The Potency [4] was “inactive”, the Potency [5] was “inactive” and the Potency [6] was “inactive”. The Potency [7] was “inactive”, the Potency [9] was “inactive” and the Potency [10] was “inactive”. For the same compound, the Potency [11] was “inactive”, the Potency [12] was “inactive” and the Potency [13] was “inactive”. For the same compound, the Potency [14] was “inactive”, the Potency [15] was “inactive” and the Potency [16] was “inactive”. The Potency [17] was “inactive”, the Potency [18] was “inactive” and the Potency [19] was “inactive”.

For `CCCCOC(=O)c1ccccc1C(=O)O`, the Potency [1] was “inactive”, the Potency [2] was “inactive” and the Potency [3] was “inactive”. The Potency [4] was “inactive”, the Potency [5] was “inactive” and the Potency [6] was “inactive”. The Potency [7] was “inactive”, the Potency [8] was “inactive” and the Potency [9] was “inactive”. The Potency [10] was “inactive”, the Potency [11] was “inactive” and the Potency [12] was “inactive”. The Potency [13] was “inactive”, the Potency [14] was “inactive” and the Potency [15] was “inactive”. For the same compound, the Potency [16] was “inactive”, the Potency [17] was “inactive” and the Potency [18] was “inactive”. The Potency [19] was “inactive”.

For `ClCCBr`, the Potency [1] was “inactive”, the Potency [2] was “inactive” and the Potency [3] was “inactive”. For the same compound, the Potency [4] was “inactive”, the Potency [5] was “inactive” and the Potency [6] was “inactive”. The Potency [7] was “inactive”, the Potency [8] was “inactive” and the Potency [9] was “inactive”. For the same compound, the Potency [10] was “inactive”, the Potency [11] was “inactive” and the Potency [12] was “inactive”. The Potency [13] was “inactive”, the Potency [14] was “inactive” and the Potency [15] was “inactive”. For the same compound, the Potency [16] was “inactive”, the Potency [17] was “inactive” and the Potency [18] was “inactive”. The Potency [19] was “inactive”.

For `O=NN1CCCC1`, the Potency [1] was 14.3 µM (active) and inactive, the Potency [2] was “inactive” and the Potency [3] was “inactive”. For the same compound, the Potency [4] was “inactive”, the Potency [5] was “inactive” and the Potency [6] was “inactive”. The Potency [7] was “inactive”, the Potency [8] was “inactive” and the Potency [9] was “inactive”. The Potency [10] was “inactive”, the Potency [11] was “inactive” and the Potency [12] was “inactive”. For the same compound, the Potency [14] was “inactive”, the Potency [17] was “inactive” and the Potency [18] was “inactive”. The Potency [19] was “inactive”.

In the case of `ClC1=C(Cl)C2(Cl)C3C(Cl)C=CC3C1(Cl)C2(Cl)Cl` (stereo not drawn), the Potency [1] was 27.4 µM (active) and 61.1 µM (active), the Potency [2] was “inactive” and the Potency [3] was “inactive”. For the same compound, the Potency [4] was “inactive”, the Potency [5] was “inactive” and the Potency [6] was “inactive”. The Potency [7] was “inactive”, the Potency [8] was “inactive” and the Potency [9] was “inactive”. For the same compound, the Potency [10] was “inactive”, the Potency [11] was “inactive” and the Potency [12] was “inactive”. The Potency [13] was “inactive”, the Potency [14] was “inactive” and the Potency [15] was “inactive”. The Potency [16] was “inactive”, the Potency [18] was “inactive” and the Potency [19] was “inactive”.

In the case of `CCC(C)(C)c1ccc(O)c(C(C)(C)CC)c1`, the Potency [1] was 13.5 µM (active) and 24.3 µM (active), the Potency [2] was 7.7 µM (active) and the Potency [3] was “inactive”. The Potency [4] was “inactive”, the Potency [5] was “inactive” and the Potency [6] was “inactive”. For the same compound, the Potency [7] was “inactive”, the Potency [8] was “inactive and 25.7 µM (active)” and the Potency [9] was 18 µM (active) and 22.9 µM (active). The Potency [13] was 20.9 µM (active), the Potency [14] was “inactive” and the Potency [18] was “inactive”. For the same compound, the Potency [19] was “inactive and 43.3 µM (active)”.

In the case of `Nc1ccc(Cc2ccc(N)cc2)cc1`, the Potency [1] was “inactive”, the Potency [2] was “inactive” and the Potency [3] was “inactive”. The Potency [4] was “inactive”, the Potency [5] was “inactive” and the Potency [6] was “inactive”. For the same compound, the Potency [7] was “inactive”, the Potency [8] was “inactive” and the Potency [9] was “inactive”. The Potency [10] was “inactive”, the Potency [15] was “inactive” and the Potency [16] was “inactive”. For the same compound, the Potency [17] was “inactive” and the Potency [19] was “inactive”.
